# In the supplement of paper PMC12494721:
# Structures can show the parent of a compound that is named as a salt. Unmarked numbers belong to inactive results.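 Rule for the calls: for the amine columns active = adjusted P below 0.05 in both replicates with a change the same way and a mean fold change under 0.8 or over 1.25; inactive = the rest.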
# System: Ruminococcus gnavus DSM 108212
# Assay: fold change of Tryptamine concentration vs plate DMSO controls (fold change (ratio)); higher = more amine produced, active = hit call of the paper (significant change in both replicates, either direction)
# Settings: incubation time: 27 h, anaerobic, 37 °C
# In short: (§1)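 Anaerobic mGAM cultures of four gut bacterial strains were grown at 37 °C for 27 h in 80 µL wells, starting at OD 0.1 before 1:1 dilution. Compounds were at 20 µM final (sweeteners 50 µM). Whole cultures were extracted with cold acetonitrile/methanol containing 0.1% formic acid and centrifuged. Amines were quantified by LC–triple-quadrupole MS (dynamic MRM) against external calibration curves and drift-corrected within batch. Each value is the fold change versus plate DMSO controls, averaged over 2 biological replicates.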
row,Structure (SMILES),fold change of Tryptamine concentration
1,COc1ccccc1O [Guaiacol] (20 µM),1.05
2,COc1ccc(CC2c3cc(OC)c(OC)cc3CC[N+]2(C)CCC(=O)OCCCCCOC(=O)CC[N+]2(C)CCc3cc(OC)c(OC)cc3C2Cc2ccc(OC)c(OC)c2)cc1OC (stereo not given) [Atracurium besylate] (20 µM),1.1
3,O=C(O)Cc1cc(I)c(Oc2ccc(O)c(I)c2)c(I)c1 [Tiratricol] (20 µM),0.827
4,COc1cc(/C=C/C(=O)N2CCN(CC(=O)N3CCCC3)CC2)cc(OC)c1OC [Cinepazide maleate] (20 µM),1.1
5,C[C@H](CCC(=O)O)[C@H]1CC[C@H]2[C@@H]3C(=O)C[C@@H]4CC(=O)CC[C@]4(C)[C@H]3CC(=O)[C@]12C [Dehydrocholic acid] (20 µM),0.987
6,CN1CCOC(c2ccccc2)c2ccccc2C1 (stereo not given) [Nefopam hydrochloride] (20 µM),1.02
7,CCOc1ccc(NC(N)=O)cc1 [(4-Ethoxyphenyl)urea] (50 µM),0.999
8,CCCCOc1ccc(CC(=O)NO)cc1 [Bufexamac] (20 µM),1.02
9,CCOc1ccc2ccccc2c1C(=O)N[C@@H]1C(=O)N2[C@@H]1SC(C)(C)[C@@H]2C(=O)O [Nafcillin sodium salt monohydrate] (20 µM),0.0506 (active)
10,c1ccc2cc3c(ccc4ccccc43)cc2c1 [Benz[a]anthracene] (20 µM),1.12
11,CC(C)NC[C@H](O)COc1cccc2ccccc12 [(S)-(-)-Propranolol hydrochloride] (20 µM),1

# System: Escherichia coli IAI1
# Assay: fold change of Putrescine concentration vs plate DMSO controls (fold change (ratio)); higher = more amine produced, active = hit call of the paper (significant change in both replicates, either direction)
# Settings: incubation time: 27 h, anaerobic, 37 °C
# In short: as §1
row,Structure (SMILES),fold change of Putrescine concentration
1,OC[C@H]1O[C@@H](O[C@H]2[C@H](O)[C@@H](O)[C@H](O)O[C@@H]2CO)[C@H](O)[C@@H](O)[C@H]1O [Lactose] (50 µM),1.03
2,C[C@@]12CC[C@@H]3[C@@](CC[C@H]4[C@@]3(C)CCC[C@@]4(C)C(=O)O)(CC1=O)C2 [Iso-Steviol] (50 µM),0.992
3,CCCCOc1ccc(C(=O)CCN2CCCCC2)cc1 [Dyclonine hydrochloride] (20 µM),0.989
4,CN(C)c1nc(N(C)C)nc(N(C)C)n1 [Altretamine] (20 µM),1.15
5,"c1ccc(CNc2ncnc3nc[nH]c23)cc1 [Aminopurine, 6-benzyl] (20 µM)",1.03
6,OCCN1CCN(CC/C=C2/c3ccccc3Sc3ccc(C(F)(F)F)cc32)CC1 [Flupentixol dihydrochloride cis-(Z)] (20 µM),1.02
7,Cc1onc(-c2ccccc2)c1C(=O)N[C@@H]1C(=O)N2[C@@H]1SC(C)(C)[C@@H]2C(=O)O [Oxacillin sodium] (20 µM),0.949
8,Cc1ccc(Cl)c(Nc2ccccc2C(=O)O)c1Cl [Meclofenamic acid sodium salt monohydrate] (20 µM),0.999
9,Clc1ccc(C(Cn2ccnc2)OCc2c(Cl)cccc2Cl)c(Cl)c1 (stereo not given) [Isoconazole] (20 µM),1.01
10,NNc1nncc2ccccc12 [Hydralazine hydrochloride] (20 µM),0.983
11,O=C(O)CCC(=O)c1ccc(-c2ccccc2)cc1 [Fenbufen] (20 µM),1.04
12,C[C@]12CCC(=O)C=C1C=C[C@@H]1[C@@H]2CC[C@@]2(C)[C@H]1CC[C@@]21CCC(=O)O1 [Canrenone] (20 µM),0.86
13,CCN(CCO)CCCC(C)Nc1ccnc2cc(Cl)ccc12 (stereo not given) [Hydroxychloroquine sulfate] (20 µM),0.915
14,C[C@@H](O)[C@H]1C(=O)N2C(C(=O)O)=C(S[C@@H]3CN[C@H](C(=O)N(C)C)C3)[C@H](C)[C@H]12 [Meropenem] (20 µM),0.278 (active)
15,COc1cc(C(=O)OCCCN2CCCN(CCCOC(=O)c3cc(OC)c(OC)c(OC)c3)CC2)cc(OC)c1OC [Dilazep dihydrochloride] (20 µM),1.01
16,CCOC(=O)n1ccn(C)c1=S [Carbimazole] (20 µM),1.09
17,CCOC(=O)CC(=O)N1CCSC1COc1ccccc1OC (stereo not given) [Moguisteine] (20 µM),0.997
18,CN[C@@H]1[C@@H](O[C@H]2O[C@H](CO)[C@@H](N)[C@H](O)[C@H]2O)OC2C[C@@H](N)[C@@H](O[C@H]3[C@H](O)[C@@H](O)[C@H](N)C[C@@H]3N)OC2[C@@H]1O (stereo not given in full) [Apramycin] (20 µM),1
19,Cc1c(OCC(F)(F)F)ccnc1C[S+]([O-])c1nc2ccccc2[nH]1 (stereo not given) [Lansoprazole] (20 µM),1.03
20,Cn1c(=O)cc(N2CCC[C@@H](N)C2)n(Cc2ccccc2C#N)c1=O [Alogliptin benzoate] (20 µM),1.01

row,Structure (SMILES),fold change of Putrescine concentration
1,Nc1nc(F)nc2c1ncn2[C@@H]1O[C@H](CO)[C@@H](O)[C@@H]1O [Fludarabine] (20 µM),0.546
2,CCN(Cc1ccncc1)C(=O)C(CO)c1ccccc1 (stereo not given) [Tropicamide] (20 µM),1.03
3,CNC1(C)C2CCC(C2)C1(C)C (stereo not given) [Mecamylamine hydrochloride] (20 µM),0.992
4,CC1=NN(c2ccccc2)C(=O)C1 [Edaravone] (20 µM),1.03
5,Nc1ccn([C@@H]2O[C@H](CO)[C@@H](O)C2(F)F)c(=O)n1 [Gemcitabine] (20 µM),0.969
6,CCCC(CCC)C(=O)O[C@H]1C[C@H]2CC[C@@H](C1)[N+]2(C)C [Anisotropine Methylbromide] (20 µM),1.03
7,COc1c(N2CCNC(C)C2)c(F)cc2c(=O)c(C(=O)O)cn(C3CC3)c12 (stereo not given) [Gatifloxacin] (20 µM),0.888
8,OC(CNCC(O)C1CCc2cc(F)ccc2O1)C1CCc2cc(F)ccc2O1 (stereo not given) [Nebivolol hydrochloride] (20 µM),1.03
9,COc1ccccc1O [Guaiacol] (20 µM),0.994
10,COc1ccc(CC2c3cc(OC)c(OC)cc3CC[N+]2(C)CCC(=O)OCCCCCOC(=O)CC[N+]2(C)CCc3cc(OC)c(OC)cc3C2Cc2ccc(OC)c(OC)c2)cc1OC (stereo not given) [Atracurium besylate] (20 µM),1.09
11,O=C(O)Cc1cc(I)c(Oc2ccc(O)c(I)c2)c(I)c1 [Tiratricol] (20 µM),1.05
12,COc1cc(/C=C/C(=O)N2CCN(CC(=O)N3CCCC3)CC2)cc(OC)c1OC [Cinepazide maleate] (20 µM),1.01
13,C[C@H](CCC(=O)O)[C@H]1CC[C@H]2[C@@H]3C(=O)C[C@@H]4CC(=O)CC[C@]4(C)[C@H]3CC(=O)[C@]12C [Dehydrocholic acid] (20 µM),0.975
14,CN1CCOC(c2ccccc2)c2ccccc2C1 (stereo not given) [Nefopam hydrochloride] (20 µM),1.03
15,CCOc1ccc(NC(N)=O)cc1 [(4-Ethoxyphenyl)urea] (50 µM),0.971
16,CCCCOc1ccc(CC(=O)NO)cc1 [Bufexamac] (20 µM),0.929
17,CCOc1ccc2ccccc2c1C(=O)N[C@@H]1C(=O)N2[C@@H]1SC(C)(C)[C@@H]2C(=O)O [Nafcillin sodium salt monohydrate] (20 µM),0.908
18,c1ccc2cc3c(ccc4ccccc43)cc2c1 [Benz[a]anthracene] (20 µM),1.02
19,CC(C)NC[C@H](O)COc1cccc2ccccc12 [(S)-(-)-Propranolol hydrochloride] (20 µM),0.986
